From PubChem BioAssay (NCI) come the findings set out here.

Common to all, as to assay: NCI-60 one-dose screen, 48 h (100 = growth as untreated, 0 = no growth, -100 = all killed)
The test system of one experiment is HCT-15 colon. To be noted: 10 µM unless noted.
For the next experiment, the system named is HT29 colon. Conditions: 10 µM unless noted.
The next experiment has as its system SNB-75 CNS. Conditions: 10 µM unless noted.
The next experiment deals with SNB-19 CNS. To be noted: 10 µM unless noted.
The test system of a further experiment is U251 CNS. To be noted: 10 µM unless noted.
A further experiment has as its system PC-3 prostate. Conditions: 10 µM unless noted.
Another experiment concerns SK-MEL-5 melanoma. To be noted: 10 µM unless noted.
Another experiment relates to UACC-62 melanoma. To be noted: 10 µM unless noted.
The next experiment concerns LOX IMVI melanoma. To be noted: 10 µM unless noted.
The next experiment relates to SK-MEL-28 melanoma. Conditions: 10 µM unless noted.
A further experiment concerns SK-MEL-2 melanoma. To be noted: 10 µM unless noted.
For a further experiment, the system named is SN12C renal. Conditions: 10 µM unless noted.
In another experiment the test system is UO-31 renal. To be noted: 10 µM unless noted.
Another experiment deals with TK-10 renal. To be noted: 10 µM unless noted.
For a further experiment, the system named is ACHN renal. Conditions: 10 µM unless noted.
The test system of another experiment is CAKI-1 renal. Conditions: 10 µM unless noted.
For the next experiment, the system named is A498 renal. Conditions: 10 µM unless noted.
For the next experiment, the system named is CCRF-CEM leukemia. To be noted: 10 µM.
The subject of another experiment is MOLT-4 leukemia. To be noted: 10 µM unless noted.
For the next experiment, the system named is EKVX NSCLC. To be noted: 10 µM.

The panel holds about 83,000 compounds, 20% with a hit somewhere; the sample as a whole holds those more often.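 Method: cells in 96-well plates; compound added at one concentration; 48 h incubation; percent growth measured; values under 10 scored active.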 Values without a mark were called inactive. Active and inactive are the calls of the source.

On to `CCCCCCC(C)N(CC(C)(C)O)C(=O)c1ccc([N+](=O)[O-])cc1` (stereo unspecified), for which the growth in the experiment on HCT-15 colon is 104%; in the experiment on HT29 colon, 91.6%; with SNB-75 CNS it was 97.3%; with SNB-19 CNS, 95.4%; in the experiment with U251 CNS it was 97.4%; in the experiment on PC-3 prostate, 87.2%. Besides, the growth is 95% in the experiment with SK-MEL-5 melanoma; 91.4% in the experiment on UACC-62 melanoma; 104% in the experiment with LOX IMVI melanoma; 111% in the experiment on SK-MEL-28 melanoma; 89.7% in the experiment on SK-MEL-2 melanoma; 104% in the experiment with SN12C renal. Further, the growth in the experiment with UO-31 renal is 58.6%; with TK-10 renal it was 92.6%; with ACHN renal, 107%; in the experiment with CAKI-1 renal, 108%; in the experiment on A498 renal, 101%; in the experiment on CCRF-CEM leukemia it was 74.8%. Moreover, in the experiment with MOLT-4 leukemia, the growth was 90.4%.

As for `O=C(Nc1ccc(Cl)c(Cl)c1)O/N=C\c1c(Cl)ccc([N+](=O)[O-])c1Cl`, the growth was -3.17% (active) in the experiment on HCT-15 colon; -73% (active) in the experiment on HT29 colon; 16.9% in the experiment with SNB-75 CNS; 49.5% in the experiment with SNB-19 CNS; 3.06% (active) in the experiment on U251 CNS; -8.42% (active) with PC-3 prostate. In addition, the growth in the experiment on SK-MEL-5 melanoma is 48.3%; in the experiment with UACC-62 melanoma, -63.5% (active); with LOX IMVI melanoma, -82.1% (active); in the experiment on SK-MEL-28 melanoma, -12.3% (active); with SK-MEL-2 melanoma, -4.77% (active); in the experiment on SN12C renal, -52.4% (active). In addition, the growth was -32.6% (active) in the experiment on UO-31 renal; -97.2% (active) with TK-10 renal; -59.5% (active) in the experiment on ACHN renal; 7.78% (active) in the experiment with CAKI-1 renal; 46% with A498 renal; -19.3% (active) in the experiment on CCRF-CEM leukemia. The growth in the experiment with MOLT-4 leukemia is -32.9% (active).

For the compound `CCN(CC)CCCC(C)Nc1c(C)cnc2cc(Cl)c(C)cc12` (stereo unspecified), the growth with HCT-15 colon is 86.8%; in the experiment on HT29 colon it was 40%; in the experiment with SNB-75 CNS, 95.5%; with SNB-19 CNS it was 99.9%; in the experiment on U251 CNS, 84.7%; in the experiment on PC-3 prostate, 87.8%. Also, the growth was 90.2% in the experiment with SK-MEL-5 melanoma; 109% with UACC-62 melanoma; 81.2% with LOX IMVI melanoma; 85.4% in the experiment on SK-MEL-28 melanoma; 117% in the experiment with SK-MEL-2 melanoma; 94.5% in the experiment with SN12C renal. Besides, the growth was 66.8% in the experiment with UO-31 renal; 90.5% in the experiment on TK-10 renal; 94% with ACHN renal; 80.6% in the experiment with CAKI-1 renal; 83.2% in the experiment on A498 renal; 62.2% in the experiment with CCRF-CEM leukemia. The growth in the experiment with MOLT-4 leukemia is 62.7%.

Regarding `Cc1ccnc2c(NC(C)CCCN)cc(O)c(O)c12` (stereo unspecified), the growth is 121% with HCT-15 colon; 60% in the experiment with HT29 colon; 105% with SNB-75 CNS; 102% in the experiment with SNB-19 CNS; 83.1% with U251 CNS; 91.6% with PC-3 prostate. Further, the growth with SK-MEL-5 melanoma is 95.9%; in the experiment on UACC-62 melanoma, 105%; with LOX IMVI melanoma it was 60.7%; in the experiment with SK-MEL-28 melanoma it was 115%; with SK-MEL-2 melanoma it was 91.9%; in the experiment with EKVX NSCLC, 93.8%. Besides, the growth was 83.7% in the experiment with UO-31 renal; 109% in the experiment on TK-10 renal; 89.3% with CAKI-1 renal; 93.5% in the experiment on A498 renal; 39.6% with CCRF-CEM leukemia; 54.1% in the experiment with MOLT-4 leukemia.

On to `CCCCCCCCC1OC1CCCCCCCC(=O)O` (stereo unspecified), for which the growth in the experiment with HCT-15 colon is 96.6%; in the experiment with HT29 colon, 118%; with SNB-75 CNS, 92.9%; with SNB-19 CNS it was 101%; with U251 CNS, 91.3%; in the experiment with PC-3 prostate, 89.9%. Besides, the growth with SK-MEL-5 melanoma was 98%; with UACC-62 melanoma, 88.5%; with LOX IMVI melanoma, 109%; in the experiment with SK-MEL-28 melanoma it was 110%; in the experiment with SK-MEL-2 melanoma it was 103%; in the experiment on SN12C renal, 94.5%. The growth is 96.7% with UO-31 renal; 104% in the experiment on TK-10 renal; 103% with ACHN renal; 100% in the experiment with CAKI-1 renal; 102% in the experiment with A498 renal; 93% in the experiment with CCRF-CEM leukemia. The growth with MOLT-4 leukemia is 104%.

As for `CNCCCNCCCCNCCCN1C(=O)c2ccc3c4c(ccc(c24)C1=O)C(=O)N(CCCNCc1ccccc1OC)C3=O`, the growth was 46.8% with HCT-15 colon; 4.56% (active) in the experiment on HT29 colon; -0.885% (active) in the experiment on SNB-75 CNS; 36% in the experiment with SNB-19 CNS; 41.2% in the experiment on U251 CNS; 58.7% in the experiment on PC-3 prostate. For the same compound, the growth in the experiment on SK-MEL-5 melanoma is 10.7%; in the experiment with UACC-62 melanoma, -1.88% (active); in the experiment with LOX IMVI melanoma, 8.88% (active); with SK-MEL-28 melanoma it was -9.35% (active); with SK-MEL-2 melanoma, 14%; in the experiment on SN12C renal it was 24.6%. The growth was 16.8% in the experiment on UO-31 renal; 41.9% in the experiment on TK-10 renal; 26% in the experiment on ACHN renal; 28.6% in the experiment with CAKI-1 renal; 45.1% with A498 renal; 45.8% in the experiment on CCRF-CEM leukemia. Besides, in the experiment on MOLT-4 leukemia, the growth was 24.9%.

On to `O=C(O)CS(=O)c1ccc(Cl)cc1` (stereo unspecified), for which the growth was 95.9% in the experiment on HCT-15 colon; 105% with HT29 colon; 103% in the experiment with SNB-75 CNS; 104% in the experiment on SNB-19 CNS; 99.7% in the experiment on U251 CNS; 110% with PC-3 prostate. Further, the growth with SK-MEL-5 melanoma was 102%; in the experiment on UACC-62 melanoma, 111%; in the experiment with LOX IMVI melanoma, 91%; in the experiment on SK-MEL-28 melanoma it was 105%; in the experiment with SK-MEL-2 melanoma, 114%; in the experiment with SN12C renal it was 104%. Moreover, the growth with UO-31 renal was 102%; with TK-10 renal it was 96.1%; in the experiment with ACHN renal it was 95.2%; in the experiment on CAKI-1 renal it was 115%; in the experiment on A498 renal it was 91.9%; in the experiment with CCRF-CEM leukemia, 98.5%. The growth with MOLT-4 leukemia is 90.5%.

For `O=C(/C=C\c1ccc(NCc2ccc(C(=O)O)cc2)cc1)CCl`, the growth is 72.4% with HCT-15 colon; 84.9% in the experiment on HT29 colon; 91.1% in the experiment on SNB-75 CNS; 96.7% in the experiment on SNB-19 CNS; 84.5% with U251 CNS; 96.2% with PC-3 prostate. The growth with SK-MEL-5 melanoma was 100%; in the experiment with UACC-62 melanoma it was 84.2%; in the experiment with LOX IMVI melanoma, 5.63% (active); with SK-MEL-28 melanoma it was 104%; in the experiment with SK-MEL-2 melanoma, 97%; in the experiment on SN12C renal, 79.7%. Further, the growth in the experiment with UO-31 renal is 78.6%; with TK-10 renal, 93.4%; with ACHN renal, 93.3%; in the experiment with CAKI-1 renal, 105%; with A498 renal it was 55.6%; in the experiment on CCRF-CEM leukemia, -8.72% (active). The growth in the experiment on MOLT-4 leukemia was 6.28% (active).
